A number with no mark means an inactive call. Records with an inconclusive call do not appear. Where a call stands in place of a potency, no number is given. The source made the active and inactive calls. Unless noted, calls come from the whole dose curve.
Columns and labels:
[1] = Nuclear factor erythroid 2-related factor 2/antioxidant responsive element (Nrf2/ARE) small molecule agonists: qHTS cell viability counter screen in human keratinocytes (AID 1919968; active = well fitted curve in the direction sought with a large enough effect in the repeat runs; an effect the other way counts as inactive or inconclusive; note: nearly all actives have a fitted effect of over 55% in size; note: potency is the fitted concentration of half-maximal effect)
Summary of the method: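 HaCaT ARE reporter line, 1,500 cells/well; 5 h settle, 37 C/5% CO2; cpd in DMSO pinned; 23 h exposure; CellTiter-Fluor, 1 h; fluorescence.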

[2] = target: Gonadotropin-releasing hormone receptor (Homo sapiens) (UniProt P30968); experiment: Human gonadotropin-releasing hormone receptor (GnRHR) small molecule agonists, calcium flux assay in GnRHR-HEK293 cells (AID 1920063); note: nearly all actives have a fitted effect of over 35% in size
Summary of the method: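 GnRHR-HEK293, 1500 cells/well, 18 h 37 C/5% CO2; Ca dye 1 h 37 C; cpd pinned (DMSO), agonist mode; kinetic FL 480/540, 3 min, 1 s reads; 15 conc, n=3.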

[3] = target: KiSS-1 receptor (Homo sapiens) (UniProt Q969F8); experiment: Human kisspeptin (KISS1R) small molecule agonists, calcium flux assay in KISS1R-HEK293 cells (AID 1920064; active = well fitted curve in the direction sought with a large enough effect in the repeat runs; an effect the other way counts as inactive or inconclusive)
Summary of the method: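 Stable human KISS1R HEK293 line; 18 h plating, 37 C/5% CO2; calcium dye 1 h 37 C; compound pin transfer; kinetic fluorescence Ex/Em 480/540, 3 min.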

[4] = G protein-coupled receptor (GPCR) small molecule agonists, calcium flux assay: HEK293 wild type cell line counter screen (AID 1920065)
Summary of the method: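 Kinetic fluorescence at Ex/Em 480/540, recorded every second over 3 min, served as the read-out after compound addition. Each compound was tested at 15 concentrations in triplicate on cells pre-loaded with calcium dye for 1 h.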

[5] = p53 small molecule agonists, cell-based qHTS assay with human liver microsomes (AID 1963577)
Summary of the method: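 p53RE-bla cells, 4,000/well, compound added after 5 h, with human liver microsomes 0.5 mg/mL and NADPH 0.5 mg/mL final; 16 h at 37 C, then LiveBLAzer 2 h RT, fluorescence.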

[6] = p53 small molecule agonists, cell-based qHTS assay with rat liver microsomes (AID 1963578)
Summary of the method: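 p53RE-bla cells, 4,000/well, pre-incubated 5 h, then given compounds plus rat liver microsomes (0.5 mg/mL final) and NADPH (0.5 mg/mL final). Incubation 16 h at 37 C; beta-lactamase reporter read by LiveBLAzer fluorescence after 2 h at room temperature.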

[7] = p53 small molecule agonists, cell-based qHTS assay with human liver microsomes: qHTS cell viability counter screen (AID 1963579); note: nearly all actives have a fitted effect of over 45% in size
Summary of the method: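 p53RE-bla cells, 4,000/well, dosed 5 hours after plating, with human liver microsomes (0.5 mg/mL final) plus NADPH (0.5 mg/mL final), 16 hours at 37 C. Viability read as CellTiter-Glo luminescence after 30 min at room temperature.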

[8] = p53 small molecule agonists, cell-based qHTS assay with rat liver microsomes: qHTS cell viability counter screen (AID 1963580); note: nearly all actives have a fitted effect of over 45% in size
Summary of the method: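 In HCT-116 cells carrying a p53 response element-bla reporter, compounds were metabolically activated in situ by rat liver microsomes with NADPH over 16 h. Cell ATP content then served as the cytotoxicity measure.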

[9] = p53 small molecule agonists, cell-based qHTS assay: qHTS cell viability counter screen (AID 1963581); note: nearly all actives have a fitted effect of over 45% in size
Summary of the method: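 HCT-116 p53RE-bla cells, 4,000/well, plated 5 h before compound pin transfer; 16 h at 37 C; bla substrate 2 h RT; then CellTiter-Glo, 30 min RT, luminescence.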

[10] = p53 small molecule agonists, cell-based qHTS assay (AID 1963582; active = well fitted activation curve with a large enough effect in the signal ratio in the repeat runs, not every such curve was filed as active; the % refers to the signal ratio)
Summary of the method: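 Reporter line: p53RE-bla. Pre-incubation 5 h, 37 C, 5% CO2; compound (DMSO, pin tool) 16 h, 37 C; B/G FRET substrate 2 h RT; fluorescence intensity read.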

[11] = target: 5-hydroxytryptamine receptor 2A (Homo sapiens) (UniProt P28223); experiment: 5-hydroxytryptamine receptor 2A (HTR2A) small molecule antagonists, cell-based qHTS assay (AID 1963586); note: nearly all actives have a fitted effect of over 45% in size
Summary of the method: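 Antagonist-mode intracellular calcium assay: DOI (4 nM) added after 5 min compound pre-incubation at room temperature to dye-loaded HTR2A-CHO cells. Fluorescence followed for 3 min, sampled every second.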

[12] = target: 5-hydroxytryptamine receptor 2A (Homo sapiens) (UniProt P28223); experiment: 5-hydroxytryptamine receptor 2A (HTR2A) small molecule agonists, cell-based qHTS assay (AID 1963587); note: nearly all actives have a fitted effect of over 30% in size; note: potency is the fitted concentration of half-maximal effect
Summary of the method: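 HTR2A-CHO cells, plated 18 h at 37 C/5% CO2, dye-loaded 1 h at 37 C; compounds in DMSO added by pin tool (agonist mode). Intracellular calcium flux read as kinetic fluorescence on FDSS over 2 min at 1 s intervals.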

[13] = target: Muscarinic acetylcholine receptor M1 (Homo sapiens) (UniProt P11229); experiment: Cholinergic receptor muscarinic 1 (CHRM1) small molecule antagonists, cell-based qHTS assay (AID 1963588); note: nearly all actives have a fitted effect of over 40% in size; note: potency is the fitted concentration of half-maximal effect
Summary of the method: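 CHRM1-CHO calcium-flux assay, antagonist mode. Cells were seeded 18 h, dye-loaded 1 h at 37 C and given compound for 5 min at RT, then acetylcholine was added at 50nM. FDSS fluorescence was read 3 min; 15 concentrations, three runs.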

[14] = target: Beta-2 adrenergic receptor (Homo sapiens) (UniProt P07550); experiment: Adrenergic beta2 receptor (ADRB2) small molecule antagonists, cell-based qHTS assay (AID 1963592); note: nearly all actives have a fitted effect of over 50% in size; note: potency is the fitted concentration of half-maximal effect
Summary of the method: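 Cells (CHO, stable ADRB2 overexpression) incubated 18-20hr at 37C; compounds added from DMSO; agonist mix (1nM isoproterenol, 100uM IBMX, 25uM Ro-20-1724) added; 0.5hr RT; d2-cAMP and anti-cAMP-cryptate added; 1hr RT; 665/615 nm read.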

[15] = target: D(2) dopamine receptor (Homo sapiens) (UniProt P14416); experiment: Dopamine D2 receptor (DRD2) small molecule agonists, cell-based qHTS assay (AID 1963594); note: nearly all actives have a fitted effect of over 35% in size; note: potency is the fitted concentration of half-maximal effect
Summary of the method: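 HEK293 cells stably expressing DRD2 were cultured 24 h at 37 C, then given Ro20-1724 (0.1 mM final) and compounds for 10 min at room temperature. NKH477 (200nM) was then added for 30 min. cAMP was read by HTRF.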

[16] = target: D(2) dopamine receptor (Homo sapiens) (UniProt P14416); experiment: Dopamine D2 receptor (DRD2) small molecule antagonists, cell-based qHTS assay (AID 1963595; active = well fitted inhibition curve with a large enough effect in the signal ratio in the repeat runs, with a control signal flat; the % refers to the signal ratio)
Summary of the method: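 Stable D2 receptor HEK293 line, 24 h after seeding. Compound preincubated 10 min, then quinpirole (12 nM) with forskolin analogue NKH477 (200 nM), 30 min, room temperature. Detection by time-resolved FRET of cAMP.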

[17] = target: Muscarinic acetylcholine receptor M1 (Homo sapiens) (UniProt P11229); experiment: Cholinergic receptor muscarinic 1 (CHRM1) small molecule agonists, cell-based qHTS assay (AID 1963589); note: nearly all actives have a fitted effect of over 35% in size
Summary of the method: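 Human M1 in stable CHO line; 18 h plating, 1 h dye load 37 C; cpd added (agonist mode); Ca2+ fluorescence kinetic read, 1 s intervals; 15 conc, 3 runs.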

[18] = cAMP Responsive Elements (CRE) small molecule agonists, cell-based qHTS assay (AID 1963590)
Summary of the method: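 HEK 293T CRE-bla, 2,000 cells/well, 18 h preincubation 37 C/5% CO2; cpds (DMSO) pinned, 3 h; LiveBLAzer B/G FRET substrate, 2 h RT.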

[19] = cAMP Responsive Elements (CRE) small molecule antagonists, cell-based qHTS assay (AID 1963591; active = well fitted inhibition curve with a large enough effect in the signal ratio in the repeat runs, not every such curve was filed as active; the % refers to the signal ratio)
Summary of the method: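 Beta-lactamase reporter read by FRET substrate (LiveBLAzer B/G) after 2 h at room temperature. CRE-bla HEK293T cells had received compound plus 0.25 uM (final) NKH477 for 3 h at 37 °C.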

[20] = target: Beta-2 adrenergic receptor (Homo sapiens) (UniProt P07550); experiment: Adrenergic beta2 receptor (ADRB2) small molecule agonists, cell-based qHTS assay (AID 1963593);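 note: CHO cells stably overexpressing human ADRB2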
Summary of the method: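 CHO cells stably over-expressing ADRB2 were plated overnight at 37C, then dosed with compounds plus a stimulation mix containing 100uM IBMX and 25uM Ro-20-1724 for 0.5hr at room temperature. cAMP was measured by HTRF competition, 1hr.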

Gonadotropin-releasing hormone receptor (Homo sapiens), sequence (P30968 whole entry, looked up): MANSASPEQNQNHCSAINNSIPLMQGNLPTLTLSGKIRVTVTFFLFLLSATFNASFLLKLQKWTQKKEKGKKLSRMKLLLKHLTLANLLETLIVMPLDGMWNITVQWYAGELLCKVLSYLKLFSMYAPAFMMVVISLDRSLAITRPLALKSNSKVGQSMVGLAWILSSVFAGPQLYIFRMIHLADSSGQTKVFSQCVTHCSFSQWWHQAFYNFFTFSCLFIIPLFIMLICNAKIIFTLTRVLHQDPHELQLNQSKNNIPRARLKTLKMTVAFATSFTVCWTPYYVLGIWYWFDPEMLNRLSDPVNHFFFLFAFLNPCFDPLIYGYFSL
5-hydroxytryptamine receptor 2A (Homo sapiens), sequence (P28223 whole entry, looked up): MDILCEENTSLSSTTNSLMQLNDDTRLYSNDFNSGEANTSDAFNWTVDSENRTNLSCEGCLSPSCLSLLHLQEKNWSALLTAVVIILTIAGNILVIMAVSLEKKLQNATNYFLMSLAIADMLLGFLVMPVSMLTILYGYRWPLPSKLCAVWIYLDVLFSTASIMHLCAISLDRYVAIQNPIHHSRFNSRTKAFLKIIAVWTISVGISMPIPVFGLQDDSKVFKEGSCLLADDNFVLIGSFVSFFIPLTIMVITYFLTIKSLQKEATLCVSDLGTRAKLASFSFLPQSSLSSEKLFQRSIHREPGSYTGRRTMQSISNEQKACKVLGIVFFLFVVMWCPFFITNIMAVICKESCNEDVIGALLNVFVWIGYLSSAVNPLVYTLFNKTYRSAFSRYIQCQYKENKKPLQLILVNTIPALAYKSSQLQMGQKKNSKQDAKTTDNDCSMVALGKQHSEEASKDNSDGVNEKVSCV
KiSS-1 receptor (Homo sapiens), sequence (Q969F8 whole entry, looked up): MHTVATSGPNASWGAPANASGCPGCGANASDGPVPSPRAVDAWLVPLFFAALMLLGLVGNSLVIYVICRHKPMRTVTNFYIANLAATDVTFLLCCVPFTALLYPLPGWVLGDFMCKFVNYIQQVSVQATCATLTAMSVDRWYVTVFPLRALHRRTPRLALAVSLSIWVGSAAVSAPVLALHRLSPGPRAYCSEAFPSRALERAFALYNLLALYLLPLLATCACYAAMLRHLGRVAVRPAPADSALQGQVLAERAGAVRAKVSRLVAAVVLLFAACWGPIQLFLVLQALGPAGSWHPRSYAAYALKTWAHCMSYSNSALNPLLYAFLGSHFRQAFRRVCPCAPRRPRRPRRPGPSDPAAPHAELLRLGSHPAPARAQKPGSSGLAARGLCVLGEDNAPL
Beta-2 adrenergic receptor (Homo sapiens), sequence (P07550 whole entry, looked up): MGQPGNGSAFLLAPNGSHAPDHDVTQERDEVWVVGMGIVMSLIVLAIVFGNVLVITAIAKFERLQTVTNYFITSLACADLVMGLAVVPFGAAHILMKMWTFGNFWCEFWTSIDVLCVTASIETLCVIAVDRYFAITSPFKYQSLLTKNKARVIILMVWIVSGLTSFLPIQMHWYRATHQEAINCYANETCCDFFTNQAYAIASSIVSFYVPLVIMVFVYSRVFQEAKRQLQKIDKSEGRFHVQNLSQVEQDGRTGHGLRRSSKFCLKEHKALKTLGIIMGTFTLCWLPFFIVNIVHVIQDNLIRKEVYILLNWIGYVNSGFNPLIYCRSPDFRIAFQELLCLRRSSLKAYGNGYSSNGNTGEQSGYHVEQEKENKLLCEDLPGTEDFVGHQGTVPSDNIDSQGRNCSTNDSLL
D(2) dopamine receptor (Homo sapiens), sequence (P14416 whole entry, looked up): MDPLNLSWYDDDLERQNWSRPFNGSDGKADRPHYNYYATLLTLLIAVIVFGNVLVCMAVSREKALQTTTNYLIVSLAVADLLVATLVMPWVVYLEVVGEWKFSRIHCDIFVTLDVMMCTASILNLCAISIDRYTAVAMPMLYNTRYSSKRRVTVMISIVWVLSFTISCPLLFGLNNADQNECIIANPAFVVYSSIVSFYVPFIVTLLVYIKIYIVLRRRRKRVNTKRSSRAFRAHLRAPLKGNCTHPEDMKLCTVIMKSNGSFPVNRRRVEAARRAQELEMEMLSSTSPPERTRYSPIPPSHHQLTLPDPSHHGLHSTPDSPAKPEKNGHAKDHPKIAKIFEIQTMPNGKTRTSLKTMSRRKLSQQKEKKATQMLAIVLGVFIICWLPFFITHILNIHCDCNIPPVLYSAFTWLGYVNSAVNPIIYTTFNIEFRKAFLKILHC
Muscarinic acetylcholine receptor M1 (Homo sapiens), sequence (P11229 whole entry, looked up): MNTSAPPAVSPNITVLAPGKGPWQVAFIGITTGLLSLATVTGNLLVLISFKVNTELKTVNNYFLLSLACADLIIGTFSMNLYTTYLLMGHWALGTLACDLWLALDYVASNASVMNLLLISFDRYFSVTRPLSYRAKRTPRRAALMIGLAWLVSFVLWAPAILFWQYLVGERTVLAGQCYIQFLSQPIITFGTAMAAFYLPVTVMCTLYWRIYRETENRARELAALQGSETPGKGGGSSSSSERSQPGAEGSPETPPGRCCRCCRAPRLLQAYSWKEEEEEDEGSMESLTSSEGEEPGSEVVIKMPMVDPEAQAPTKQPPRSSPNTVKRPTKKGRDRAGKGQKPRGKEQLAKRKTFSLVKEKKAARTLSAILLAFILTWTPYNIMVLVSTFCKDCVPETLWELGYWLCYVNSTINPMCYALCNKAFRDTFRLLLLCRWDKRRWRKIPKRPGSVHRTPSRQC

SMILES | Potency [1] | Potency [2] | Potency [3] | Potency [4] | Potency [5] | Potency [6] | Potency [7] | Potency [8] | Potency [9] | Potency [10] | Potency [11] | Potency [12] | Potency [13] | Potency [14] | Potency [15] | Potency [16] | Potency [17] | Potency [18] | Potency [19] | Potency [20]
O=C(O)COc1nn(Cc2ccccc2)c2ccccc12 | inactive | inactive | inactive | inactive | inactive | inactive | inactive | inactive | inactive | inactive | inactive | inactive | inactive | inactive | inactive | inactive | – | – | – | –
C=C(C)C(=O)OC | inactive | inactive | inactive | inactive | inactive | inactive | inactive | inactive | inactive | inactive | inactive | – | – | inactive | – | inactive | inactive | inactive | inactive | –
C[Si](Cl)(c1ccccc1)c1ccccc1 | inactive | inactive | inactive | inactive | inactive | inactive | inactive | inactive | inactive | inactive | inactive | – | inactive | inactive | inactive | inactive | inactive | inactive | inactive | –
CCC(=O)/C=C/c1ccc(OC)cc1 | inactive | inactive | inactive | inactive | inactive | inactive | inactive | inactive | inactive | inactive | inactive | inactive | inactive | – | inactive | inactive | inactive | – | – | inactive
C/C=C1\[C@H]2C=C(C)C[C@]1(N)c1ccc(=O)[nH]c1C2 | inactive | inactive | inactive | inactive | inactive | inactive | inactive | inactive | inactive | inactive | – | – | – | inactive | – | inactive | – | – | inactive | inactive
CC(=O)O[Si](C)(OC(C)=O)OC(C)=O | inactive | inactive | inactive | inactive | inactive | inactive | inactive | inactive | inactive | inactive | inactive | inactive | inactive | inactive | – | inactive | – | inactive | inactive | –
NC1(c2ccc(-c3nc4ccn5c(=O)[nH]nc5c4cc3-c3ccccc3)cc2)CCC1 | 29.8 µM (active) | inactive | inactive | inactive | inactive | inactive | inactive | inactive | inactive | inactive | inactive | 26.8 µM (active) | 2.9 µM (active) | inactive | – | inactive | inactive | – | – | –
O=[N+]([O-])c1cccc(C(F)(F)F)c1 | inactive | inactive | inactive | inactive | inactive | inactive | inactive | inactive | inactive | inactive | inactive | inactive | inactive | inactive | inactive | inactive | inactive | – | inactive | –
CCCCNc1cc(C(=O)O)cc(S(N)(=O)=O)c1Oc1ccccc1 | inactive | inactive | inactive | inactive | inactive | inactive | inactive | inactive | inactive | inactive | – | inactive | – | inactive | inactive | inactive | inactive | inactive | inactive | –
CCOC(=O)c1ccc(C2CCC(NC[C@H](O)COc3ccc(O)c(NS(C)(=O)=O)c3)CC2)cc1 (stereo partly specified) | 56.4 µM (active) | inactive | inactive | inactive | inactive | inactive | inactive | inactive | inactive | – | inactive | inactive | 8.69 µM (active) | 7.96 µM (active) | 0.0796 µM (active) | inactive | inactive | – | – | –
C(=C\c1ccccc1)/CN1CCN(C(c2ccccc2)c2ccccc2)CC1 | 13.3 µM (active) | inactive | inactive | inactive | inactive | inactive | inactive | inactive | inactive | inactive | – | – | – | inactive | inactive | – | – | – | – | –
CC(=O)c1ccc(OCC(=O)N2CCCCC2)cc1 | inactive | inactive | inactive | inactive | inactive | inactive | inactive | inactive | inactive | inactive | inactive | inactive | inactive | inactive | inactive | inactive | – | inactive | inactive | –
Cc1cc(-c2ccc(N=Nc3cc(S(=O)(=O)O)c4ccccc4c3N)c(C)c2)ccc1N=Nc1cc(S(=O)(=O)O)c2ccccc2c1N | inactive | inactive | inactive | inactive | inactive | inactive | inactive | inactive | inactive | – | inactive | inactive | 7.52 µM (active) | – | inactive | – | inactive | – | inactive | inactive

— PubChem BioAssay (Tox21)
